Screening data from PubChem.
HCMV antiviral – blocks human cytomegalovirus replication | activity change, negative = inhibition, % at 57.5 µM | 410,000 tested, 4.5% active | HFF cells, HCMV-luciferase reporter, 72 h; stronger effect = lower value | AID 1259415; in the data active means activity change below about -60%; inconclusive means no clear call, values can overlap the other calls; inactive means above about -39%; further: on the % scale 0 is the no-effect control and ±100 the full control effect
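After 16 h attachment at 37C, HFF cells received test compound and HCMV-luciferase (1 PFU/cell); reporter luminescence read 72 h later, data normalized against buffer-only and known inhibitor Salinomycin.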
Sm TGR inh – inhibitors of Schistosoma mansoni thioredoxin glutathione reductase | AID 485364 | purified TGR, DTNB reduction, TNB absorbance 405 nm | Potency, µM (series often up to 114 µM), without a hit: at the top dose activity change, negative = inhibition, hits mostly inhibitors | 360,000 tested, 3% active; further: potency means the concentration at half of the fitted maximal effect; on the % scale 0 is the no-effect control and ±100 the full control effect; nearly all actives have a fitted effect of over 60% in size
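Kinetic colorimetric format: TGR-catalysed, NADPH-driven DTNB reduction monitored via TNB absorbance. Enzyme dispensed at 20 nM; compound exposure 15 min at room temperature before reaction start.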
HCV inhibitor – blocks hepatitis C virus | Huh7.5.1 HCVcc-Cre infection, luciferase reporter, 44 h | Potency, µM (series often up to 41.8 µM), for the others: at the highest dose activity change, negative = inhibition, usual class: inhibitors | 340,000 tested, 3.4% active | AID 651820; further: potency means the concentration at half of the fitted maximal effect; on the % scale 0 is the no-effect control and ±100 the full control effect
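HCVcc-Cre virus at an moi near 0.5 was added right after compound to cells cultured 4 h from seeding (1,000 cells/well). Luciferase activity was determined 44 h later, 15 min after substrate addition at RT.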
Pf growth 96h – P. falciparum growth inhibition at 96 hours. Potency, µM (highest dose often 28.7 µM), inactives show top-dose activity change, negative = inhibition, usual class: inhibitors. P. falciparum luciferase reporter growth, 96 h. 320,000 tested, 6.9% active; further: potency means the concentration at half of the fitted maximal effect; on the % scale 0 is the no-effect control and ±100 the full control effect
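Erythrocytes infected with luciferase-expressing P. falciparum were dispensed at 2% hematocrit and 0.05% parasitemia (final), then incubated with compounds 96 hours at 37 C in 5% CO2. Luminescence after detection reagent addition reported growth.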
Pf growth 48h – inhibits P. falciparum growth in the first generation, 48 h | P. falciparum luciferase growth in erythrocytes, 48 h | Potency, µM (titrated, usually from 28.7 µM), for inactives: top-dose activity change, negative = inhibition, hits mostly inhibitors | 310,000 tested, 5.9% active; further: potency means the concentration at half of the fitted maximal effect; on the % scale 0 is the no-effect control and ±100 the full control effect
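Growth was read as firefly luciferase luminescence after a 48 h, 37 C, 5% CO2 exposure of compounds to reporter-bearing P. falciparum cultures (0.1% parasitemia, 2% hematocrit final) in Albumax-supplemented RPMI 1640.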
SARS PLP yeast – blocks SARS-CoV papain-like protease in a yeast assay | S. cerevisiae expressing SARS-CoV PLpro, growth rescue | Potency, µM (doses to about 32.9 µM), inactives show at the highest dose activity, positive = growth rescue, most hits filed as activators | 330,000 tested, 0.19% active | AID 485353; calls by dose curve; further: potency means the concentration at half of the fitted maximal effect; 0% is about no effect; nearly all actives have a fitted effect of over 55% in size
The depositor's hits bear a star; i = inactive; ? = inconclusive; . = not tested or not shown; ! = repeats disagree; [ ] = dose if it differs, or a comment. Shown are actives, neighbours in structure and some others; about 15% of the full set was active somewhere. Unless noted, the call rests on the fitted dose curve; in most records, active means well fitted curve in the direction sought with a large enough effect; inconclusive means small, poorly fitted or top-dose-only effect, or another doubt; inactive means no such curve, though single readings can be large; an effect the other way counts as inactive or inconclusive.

SMILES	HCMV antiviral	Sm TGR inh	HCV inhibitor	Pf growth 96h	Pf growth 48h	SARS PLP yeast
Cc1ccc(NC(=O)CSc2nnc(CSc3nc(C)cc(C)n3)n2Cc2ccco2)c(C)c1	58	50µM*	11µM*	-26%	?	1%
CC1CCN(S(=O)(=O)c2ccc(C(=O)Nc3nnc(C4CC4)o3)cc2)CC1	56	0%	?	?	?	13%
COc1ccc2c3c([nH]c2c1)C1CC2C(CC(O)C(OC)C2CO)CN1CC3 (stereo unspecified)	1	-33%	-27%	-2%	-4%	2%
COc1cccc(-c2nc(CS(=O)(=O)CC(=O)N3CCCCC3)c(C)o2)c1	?	?	?	-26%	4%	-1%
COCC1CCN(C(=O)c2ccc3nc(Cc4cccc(Cl)c4)oc3c2)CC1	0	.	.	.	.	.
Cc1cccnc1CCNC(=O)c1ccc(OC2CCN(Cc3ccccn3)CC2)cc1	-36	-30%	-16%	-4%	14%	11%
COCCN1C(=O)C(=O)/C(=C(/O)c2ccc(S(=O)(=O)N3CCOCC3)cc2)C1c1cccc([N+](=O)[O-])c1 (stereo unspecified)	.	-3%	18%	-4%	13%	10%
COc1ccc(-c2nc(NC(=O)C3CCN(c4nc5ccccc5o4)CC3)sc2C)cc1	-23	0%	?	.	8.3µM*	-2%
O=C(CN1C(=O)c2ccccc2S1(=O)=O)Nc1cccc(S(=O)(=O)N2CCCCC2)c1	0	.	-8%	.	.	-3%
CCOc1ccc(CN2CCN(Cc3cccc4nonc34)CC2CCO)cc1 (stereo unspecified)	-19	0%	6%	15µM*	17%	1%
CCOc1ccc(NC(=O)CCCNC(=O)Cn2cnc3sc(C)c(C)c3c2=O)cc1	?	-11%	-2%	1%	0%	0%
N#CC(Cc1ccccc1OC(F)F)c1nc2ccccc2[nH]1 (stereo unspecified)	-22	2%	-23%	-26%	?	8%
CC(=O)N(Cc1ccc(F)cc1)C1=C(NCCc2ccccc2)C(=O)c2ccccc2C1=O	-100*	?	10µM*	0.0037µM*	.	-35%
COc1cc(C=C(c2nc3ccccc3s2)c2nc3ccccc3s2)cc(OC)c1O	-15	-32%	10µM*	?	?	-54%
COC(=O)C(NC(=O)c1ccccc1)=C(C)C	4	1%	-17%	4.1µM*	8%	5%
CCc1c(C)nc2nncn2c1NCc1ccc(Cl)cc1	-69*	4%	.	.	.	.
Cc1ccccc1CN1CC2=C(CCN(Cc3ccccc3)C2=O)N2CCN=C12	-99*	.	.	.	.	.
CCn1c(CC(=O)Nc2ccccc2)nnc1SCC(=O)NC1CCCC1	12	-2%	10%	?	1%	3%
COC(=O)c1ccc(OCC2c3cc(OC)c(OC)cc3CCN2C(C)=O)cc1 (stereo unspecified)	16	-4%	?	?	?	0%
CN(C)S(=O)(=O)c1ccc(C(=O)NCC(C)(C)CN=C2NS(=O)(=O)c3ccccc32)cc1	6	2%	-11%	?	?	6%
O=C(CSc1nnc(COc2cccc3cccnc23)o1)N1CCc2ccccc21	60	-3%	2.2µM*	-2%	25%	4%
CC1=CC(C)C2(COC(=O)Nc3ccccc3)COC(C)C1C2C (stereo unspecified)	-28	-2%	0%	?	?	-2%
O=C(O)C(CCCCNS(=O)(=O)c1ccc(F)cc1)NS(=O)(=O)c1ccc(F)cc1 (stereo unspecified)	22	16%	17%	-14%	0%	4%
O=C(NC1CCCCC1)C(c1ccncc1)N(C(=O)c1csnn1)c1ccccc1 (stereo unspecified)	-5	-11%	2%	16%	17%	-7%
COc1ccc(/C=C/C(=O)Nc2ccccc2Cl)cc1S(=O)(=O)N1CCOCC1	-23	-1%	?	10µM*	10µM*	3%
SMILES	HCMV antiviral	Sm TGR inh	HCV inhibitor	Pf growth 96h	Pf growth 48h	SARS PLP yeast
CCOc1ccc(-n2c(SCC(N)=O)nc3sc4c(c3c2=O)CCN(C)C4)cc1	-18	-2%	12%	0.66µM*	1.5µM*	0%
O=C(Nc1ccncc1)c1ccc(Cl)cc1	-17	0%	3%	?	?	-2%
COc1cccc2c(=O)cc(C)n(CC(=O)Nc3ccc(C)c(C)c3)c12	-17	-11%	5µM*	0%	0%	7%
COc1ccc(S(=O)(=O)N2CCCN(CC(=O)Nc3ccc(OC)c(Cl)c3)CC2)cc1	16	32µM*	-7%	31%	?	-3%
COc1ccc(-n2c(SCC(=O)C(C)(C)C)nc3c(sc(=S)n3-c3ccccc3)c2=O)c(OC)c1	?	-11%	?	0%	2.1µM*	1%
COc1cc([N+](=O)[O-])ccc1NC(=S)Nc1cccc(C(=O)O)c1	14	?	?	1.5µM*	-10%	6%
Cc1[nH]c2ccccc2c1-c1csc(N)n1	-7	-11%	1%	175%	1%	2%
CCOC(=O)C(NC(=O)c1ccccc1)=C(C)C	20	-24%	1%	-6%	.	2%
CN(C)c1ccc(CNC(=O)CCCn2ccc3cc(S(=O)(=O)N4CCCC4)ccc32)cc1	-19	20%	.	.	.	.
COc1ccc2c(c1)CC/C(=C/c1cc(OC)c(OC)c(OC)c1)C2=O	4	1%	?	15µM*	?	-23%
O=C(O)c1cccc(-c2csc(C(O)c3cccc(Cl)c3)n2)c1 (stereo unspecified)	47	.	.	.	.	.
Cc1cc(C)cc(OCC(=O)O/N=C(\N)c2ccccn2)c1	23	-2%	-10%	?	25%	0%
O=C(NCCCN1CCOCC1)c1ccc2c(c1)N(Cc1ccccc1)C(=O)c1ccccc1S2=O (stereo unspecified)	7	5%	-18%	7%	?	4%
CC(C)NC(=O)C1(C)CN(S(C)(=O)=O)CC(=O)N1Cc1ccco1 (stereo unspecified)	-36	.	.	.	.	.
COc1ccc(-n2c(C)cc(C(=O)COc3ccc(C)nc3[N+](=O)[O-])c2C)cc1	-90*	-30%	?	?	-29%	-10%
Cc1nc2sc(C(c3ccc(Cl)cc3)N3CCOCC3)c(O)n2n1 (stereo unspecified)	-101*	12%	14%	106%	?	-6%
O=C1NC(=Nc2cccc(O)c2)S/C1=C\c1cccnc1	?	8.9µM*	2%	6.6µM*	?	0%
O=C(Nc1ccc(Br)cc1)c1ccc(F)c(S(=O)(=O)NCc2cccs2)c1	-92*	7%	5µM*	?	?	-36%
COc1cccc2sc(N3CCN(C(=O)c4ccco4)CC3)nc12	-1	9%	-16%	?	9.3µM*	7%
